Source: PubChem BioAssay (several laboratories)
ROMK mod – human ROMK K+ channel modulation, primary screen; B-score at 10 µM; P48048; 2% of 130,000 active; Tet-inducible ROMK, thallium flux fluorescence; actives lie on both sides;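 active = signal ratio slope over the read window, or its plate-corrected B-score, at least 3 SD from the plate mean, either direction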;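 note: B-score of the F/F0 ratio slope over 7 to 12 s after thallium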
S1P4 antag – human S1P4 receptor antagonism. 0.26% of 220,000 active. inhibition, % at 4.98 µM. S1P4-expressing cells, antagonist mode, reporter read-out; in the data active = inhibition above about 29%;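 note: 0% = wells stimulated with agonist and 100% = vehicle wells without agonist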
RAM network inh – yeast RAM network inhibition; 1.8% of 190,000 active; S. cerevisiae dse1pr::URA3 reporter, 5-FOA growth OD615, 2 d; analog-sensitive cbk1-as2 kinase mutant strain; inhibition, % at 50 µM;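 active = inhibition above a set limit, 3 SD over mean compound inhibition, cut at about 8.4% in these data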;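 note: 0% = DMSO-only wells with no growth and 100% = 10 µM 1-NA-PP1 full growth; inhibition rescues growth on 5-FOA so higher OD means more RAM inhibition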
Cl transport mod – modulators of human KCC2 chloride dependent transport | B-score of Tl+ flux slope (higher = more flux/activation; lower = inhibition) at 10 µM | AID 1456 | 2.2% of 190,000 active | KCC2 cells, thallium flux FluoZin-2 fluorescence | Q9H2X9;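 active = thallium flux slope and its plate-corrected score both differing from the plate sample mean at a set confidence after two filtering rounds, in either direction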;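 note: slope of fluorescence scaled to starting intensity during 10 to 20 s after thallium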
S1P4 agonist – activates the human S1P4 receptor | S1P4-expressing cell line, agonist reporter assay | activation, % at 4.98 µM | 0.35% of 220,000 active; in the data active = activation above about 11%;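 note: 0% = DMSO vehicle and 100% = reference agonist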
S1P3 antag – S1P3 (human) receptor antagonism. Q99500. CHO S1P3 NFAT-BLA reporter, FRET fluorescence, antagonist mode. inhibition, % at 4.98 µM. 0.27% of 170,000 active;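 active = inhibition above the plate cutoff, the mean inhibition of test wells on that plate plus 3 SD, cut at about 28% in these data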;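 note: cells challenged with S1P at its EC80 of 0.8 µM; blue over green emission ratio from cleaved BLA substrate after 4 h stimulation; 0% = S1P-stimulated wells and 100% = unstimulated DMSO-only wells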
Target sequence (Q99500 whole entry, looked up): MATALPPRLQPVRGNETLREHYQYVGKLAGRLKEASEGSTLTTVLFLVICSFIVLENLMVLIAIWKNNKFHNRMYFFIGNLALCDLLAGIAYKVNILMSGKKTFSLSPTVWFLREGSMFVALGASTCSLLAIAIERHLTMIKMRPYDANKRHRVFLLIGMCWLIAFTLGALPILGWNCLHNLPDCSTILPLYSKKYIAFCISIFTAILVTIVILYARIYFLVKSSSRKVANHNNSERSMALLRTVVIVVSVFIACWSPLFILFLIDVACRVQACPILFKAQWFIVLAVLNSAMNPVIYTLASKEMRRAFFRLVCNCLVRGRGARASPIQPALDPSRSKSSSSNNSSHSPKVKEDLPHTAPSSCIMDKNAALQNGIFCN
Active calls of the source: *. The list is not random: actives were taken first. Their share in the collection is about 5.1%.

How did CCOC(=O)CSc1nnc(CSc2nc3sc4c(c3c(=O)[nH]2)CCC4)n1C do in these assays?
ROMK mod: -0.11; S1P4 antag: -19; RAM network inh: 8.7*; Cl transport mod: 0.053; S1P4 agonist: 1; S1P3 antag: 3

How did CSc1nc(-c2ccc(Cl)cc2)nc(N)c1C#N do in these assays?
ROMK mod: 0.11; S1P4 antag: -6; Cl transport mod: 0.52; S1P4 agonist: 0; S1P3 antag: -3

How did CC(=O)SCC(Cc1ccccc1)C(=O)NCC(=O)OCc1ccccc1 (centres undefined) do in these assays?
S1P4 antag: 13; Cl transport mod: -4.2*; S1P4 agonist: 2; S1P3 antag: -12

What do the screens show for `COc1ccccc1CNC(=O)C1CCN(S(=O)(=O)c2ccc3c(c2)OCCCO3)CC1`?
S1P4 antag: -15; RAM network inh: 0; Cl transport mod: -0.96; S1P4 agonist: 1; S1P3 antag: 7

How did CCOCCCNC(=O)c1cc(Sc2ccc(C)cc2)nc2ccccc12 do in these assays?
ROMK mod: -0.098; S1P4 antag: -6; RAM network inh: 11*; Cl transport mod: -0.85; S1P4 agonist: 0; S1P3 antag: -8

Results for Cc1cc(C)c2c(c1)/C(=N/NC(=S)Nc1ccc(F)cc1)CCC2 ?
ROMK mod: 2.3; S1P4 antag: -8; RAM network inh: 4; Cl transport mod: 2.9*; S1P4 agonist: -2

Results for CC1=C(C#N)C(=O)NC(C)(C)C1 ?
ROMK mod: 0.011; S1P4 antag: -30; RAM network inh: 0; S1P4 agonist: -3; S1P3 antag: -56

Results for COc1ccc(-c2nc(-c3ccccn3)ncc2S(C)(=O)=O)cc1 ?
ROMK mod: 0.066; S1P4 antag: 10; RAM network inh: 0; Cl transport mod: 1.5; S1P4 agonist: 1; S1P3 antag: -2

Results for COc1ccc(C)cc1S(=O)(=O)NCCC1=CCCCC1 ?
ROMK mod: 0.82; S1P4 antag: 6; RAM network inh: 1; S1P4 agonist: -1

How did COc1ccccc1C(=O)NC(=S)NNC(=O)c1sc2ccccc2c1Cl do in these assays?
S1P4 antag: 0; RAM network inh: 1; Cl transport mod: 34*; S1P4 agonist: 0; S1P3 antag: -12

How did CCc1ccc(S(=O)(=O)NCc2csc(-c3ccccc3)n2)s1 do in these assays?
S1P4 antag: -10; RAM network inh: 6; Cl transport mod: -4.9*; S1P4 agonist: -1; S1P3 antag: 2

How did O=[N+]([O-])c1ccc(-c2cn(-c3ccccc3)c(=S)[nH]2)cc1 do in these assays?
S1P4 antag: -14; RAM network inh: 10*; Cl transport mod: 3.5; S1P4 agonist: 0; S1P3 antag: 16

How did CC1=CC(C)(C)N(S(=O)(=O)c2ccc(F)cc2)c2ccccc21 do in these assays?
ROMK mod: 1.6; S1P4 antag: 6; RAM network inh: 6; Cl transport mod: -2.1; S1P4 agonist: 2

Results for CC1Oc2ccccc2C=C1/C=N/Nc1ccc(C(=O)O)cc1 (centres undefined) ?
S1P4 antag: 1; Cl transport mod: 0.37; S1P4 agonist: 4; S1P3 antag: -6

What do the screens show for `CC(/C=C1\N=C(SCc2ccccc2)SC1=O)=C\c1ccccc1`?
S1P4 antag: -12; RAM network inh: 9.9*; Cl transport mod: 1.1; S1P4 agonist: 0; S1P3 antag: 2

Results for COc1ccc(-c2noc(-c3cccc(Cl)c3)n2)cc1OC ?
ROMK mod: 0.44; S1P4 antag: -24; RAM network inh: 9.1*; Cl transport mod: 1.6; S1P4 agonist: 4; S1P3 antag: -1

How did CCOc1cc2[nH]c(=O)n(CCCC(=O)N(C)Cc3ccccc3)c(=O)c2cc1OCC do in these assays?
ROMK mod: 0.9; S1P4 antag: 9; RAM network inh: 0; Cl transport mod: -0.16; S1P4 agonist: 1; S1P3 antag: -10

How did CC(NC(=O)CCCCCCN1C(=O)c2ccccc2C1=O)c1ccc2c(c1)CCCC2 (centres undefined) do in these assays?
ROMK mod: -1.7; S1P4 antag: -15; RAM network inh: 11*; Cl transport mod: -2.2; S1P4 agonist: 0; S1P3 antag: 8

Results for Nc1nc(-c2ccc(Cl)cc2)c(N=Nc2ccc(S(=O)(=O)N3CCOCC3)cc2)s1 ?
S1P4 antag: 19; RAM network inh: 9.3*; Cl transport mod: -0.0046; S1P4 agonist: -1; S1P3 antag: -21

How did CC(C)CC(=O)Nc1nnc(CSCc2ccc(F)cc2)s1 do in these assays?
S1P4 antag: -11; Cl transport mod: -0.62; S1P4 agonist: 1; S1P3 antag: -5

How did COc1ccc(-c2cc(C#N)nc(Oc3ccc(Cl)cc3)n2)cc1 do in these assays?
S1P4 antag: 4; RAM network inh: 5; Cl transport mod: 0.13; S1P4 agonist: -1; S1P3 antag: -6

How did COc1cccc(-n2nnc3c(=O)n(CC(=O)Nc4cc(C)on4)cnc32)c1 do in these assays?
ROMK mod: -0.16; S1P4 antag: -9; RAM network inh: 5; Cl transport mod: 1.7; S1P4 agonist: 1; S1P3 antag: -4

How did O=C(Nc1ccccn1)C(F)(F)C(F)(F)C(F)(F)C(F)(F)C(=O)Nc1ccccn1 do in these assays?
ROMK mod: -0.21; S1P4 antag: -15; RAM network inh: 3; Cl transport mod: -0.29; S1P4 agonist: 0; S1P3 antag: 3

Results for CC(=O)Nc1cccc(-c2nc3ccccc3c(=O)o2)c1 ?
S1P4 antag: -16; RAM network inh: -1; Cl transport mod: -2.2; S1P4 agonist: 0; S1P3 antag: 84*

How did COc1cc(C(=O)Nc2cccc(-c3cn4cccnc4n3)c2)cc(OC)c1OC do in these assays?
ROMK mod: 2.3; S1P4 antag: -10; RAM network inh: 1; Cl transport mod: -0.77; S1P4 agonist: 0; S1P3 antag: 2

What do the screens show for `CCc1ccc(NC(=O)c2cc(-c3ccco3)on2)cc1`?
S1P4 antag: -3; RAM network inh: 3; Cl transport mod: -0.55; S1P4 agonist: 1; S1P3 antag: 59*

How did COc1ccc(/C=N/NC(=O)CNC(=O)C2COc3ccccc3O2)cc1OC (centres undefined) do in these assays?
ROMK mod: 0.092; S1P4 antag: -15; RAM network inh: 1; Cl transport mod: -0.34; S1P4 agonist: -1; S1P3 antag: -7

How did COc1ccc(N2CCN(C(=S)Nc3cccc(C)c3C)CC2)cc1 do in these assays?
S1P4 antag: -10; RAM network inh: 10*; S1P4 agonist: 0

How did COc1cccc(/C=N\NC(=O)c2ccc(Cn3cc(Br)c([N+](=O)[O-])n3)o2)c1O do in these assays?
ROMK mod: -0.38; S1P4 antag: -20; RAM network inh: 1; Cl transport mod: 0.09; S1P4 agonist: 0; S1P3 antag: 3

How did Cc1cc(C(=O)CSc2n[nH]c(-c3ccccc3F)n2)c(C)n1Cc1cccs1 do in these assays?
ROMK mod: -1.2; S1P4 antag: -11; RAM network inh: 4; Cl transport mod: -1.5; S1P4 agonist: 7
